# CBFb-RUNX1 inh = qHTS Assay for Compounds Blocking the Interaction Between CBF-beta and RUNX1 for the Treatment of Acute Myeloid Leukemia. 230,000 tested, under 10 active. AID 1477, 2009. AlphaScreen CBFb-His/RUNX1-biotin binding, biochemical. Potency, µM (doses to about 59.8 µM), most hits filed as inhibitors
#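 AlphaScreen proximity signal reports loss of binding between His-tagged CBF-beta and biotin-labelled RUNX1, each at 30 nM. Proteins are pre-associated for 20 minutes, compounds added for 15 minutes, then beads for 90 minutes, all at ambient temperature.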
# Epigenetic reg = Quantitative High-Throughput Screen for Regulators of Epigenetic Control. AID 1865, 2009. Potency, µM (highest dose often 53.9 µM), usual class: activators. murine LDR cells, GFP reporter derepression, 30 h. hit rate 0.2% among 280,000; also: nearly all actives have a fitted effect of over 60% in size
#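 Derepression of a silenced CMV-GFP reporter in murine LDR cells is scored by enumerating GFP-positive cells with a laser-scanning microplate cytometer after 30 hours of treatment at 37 C.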
# MBNL1 CUG block = qHTS Assay for Inhibitors of MBNL1-poly(CUG) RNA binding | Muscleblind-like protein 1 (Homo sapiens), Q9NR56 | TR-FRET MBNL1-His/biotin-(CUG)12 binding, 665/545 ratio | Potency, µM (series often up to 57.5 µM), most hits filed as inhibitors | AID 2675, 2010 | hit rate 0.036% among 280,000; active = well fitted inhibition curve with a large enough effect in the signal ratio, with a control signal flat, not every such curve was filed as active; inconclusive = small, poorly fitted or top-dose-only effect, or effect the other way, or a change in a side signal; inactive = no such curve, though single readings can be large or run the other way; the % refers to the signal ratio
# Target sequence (Q9NR56 whole entry, looked up): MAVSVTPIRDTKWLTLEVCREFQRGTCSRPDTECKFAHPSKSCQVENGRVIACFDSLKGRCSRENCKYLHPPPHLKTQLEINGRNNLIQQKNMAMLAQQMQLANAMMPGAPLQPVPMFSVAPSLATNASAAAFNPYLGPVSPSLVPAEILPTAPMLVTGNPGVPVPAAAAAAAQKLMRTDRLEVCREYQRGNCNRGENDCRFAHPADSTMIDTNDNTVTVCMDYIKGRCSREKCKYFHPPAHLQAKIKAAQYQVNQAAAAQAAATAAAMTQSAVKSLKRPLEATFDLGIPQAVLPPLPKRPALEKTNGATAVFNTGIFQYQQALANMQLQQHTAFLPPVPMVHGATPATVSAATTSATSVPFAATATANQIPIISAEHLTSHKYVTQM
#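 MBNL1-His + Biotin-(CUG)12, cpd titration 92 nM–58 uM; Tb anti-His Ab 0.055 ng/ul, SA-XL665 5 nM (final); 60 min RT; ratiometric 665/545 nm, Ex 340 nm; normalized to buffer and full-complex controls.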
# TRHR PAM = qHTS for Small Molecule Agonists and Allosteric Enhancers of Human TRH Receptor: Primary Screen for Enhancers. Thyrotropin-releasing hormone receptor (Homo sapiens), P34981. TRHR cells, fluo-8 calcium fluorescence, EC20 TRH enhancement. enhancement, % at 2 µM. hit rate 0.66% among 360,000; in the data active = enhancement above about 30%
#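 TRHR-expressing cells loaded with fluo-8 calcium dye were read kinetically (ex 480/em 530) during compound addition, then stimulated with an EC20 of TRH (10 nM final). Enhancement of the Gq-mediated intracellular calcium response was scored.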
# IL-2 act = qHTS of IL-2 Activators | IL-2 activation reporter assay, cell-based qHTS; stimulated with anti-CD3/CD4/CD28 beads; in transgenic mouse T cells | activation, % (series mostly up to about 46 µM) | hit rate 0.065% among 360,000 | AID 652025, 2013; in the data active = activation above about 50%; inconclusive = mostly about 30% to 49%
#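 EGFP and DsRed fluorescence is measured by plate cytometry in unstimulated transgenic mouse T cells exposed to compound for 60 minutes, then stimulated 18 hours at 37 degrees C with anti-CD3/anti-CD4 beads plus anti-CD28.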
# TRHR ag = qHTS for Small Molecule Agonists and Allosteric Enhancers of Human TRH Receptor: Primary Screen for Agonists; Thyrotropin-releasing hormone receptor (Homo sapiens), P34981; TRHR cells, calcium flux fluo-8, FDSS agonist mode; activation, % at 2 µM; hit rate 0.18% among 360,000; in the data active = activation above about 30%
#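 In this calcium-flux screen, cells bearing human TRHR are dye-loaded with fluo-8, baselined for 10 cycles, then exposed to library compounds; positive kinetic calcium responses during the agonist phase mark hits, with TRH as control.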
# Hits are given with their value; . = inactive; ? = inconclusive; / = no result given. This is a sample that favours compounds with a hit; in the whole collection about 0.88% have one here. Unless noted, calls follow the shape of the dose curve; as a rule, active = well fitted curve in the direction sought with a large enough effect; inconclusive = small, poorly fitted or top-dose-only effect, or another doubt; inactive = no such curve, though single readings can be large; an effect the other way counts as inactive or inconclusive.
SMILES,CBFb-RUNX1 inh,Epigenetic reg,MBNL1 CUG block,TRHR PAM,IL-2 act,TRHR ag
CN1CCN(CC(=O)NC(=O)NC2CCCCC2)CC1,/,/,/,.,.,.
COC(=O)c1cc2n(n1)CCN(Cc1ccccc1Cl)C2=O,.,.,.,32,.,.
COc1ccc(CCc2nc(-c3ccc(-n4cccc4)cc3)no2)cc1,.,.,.,.,.,.
CCOC(=O)N1CCc2c(sc(NCc3cccc(F)c3)c2C(=O)Nc2ccc(OCC)cc2)C1,/,.,/,.,/,.
COc1cc(OC)c(/C=C2\SC(=O)N(CC(=O)Nc3ccccc3F)C2=O)c(OC)c1,/,/,.,.,.,.
O=[N+]([O-])c1cccc(-c2nn(-c3ccccc3)cc2CO)c1,/,/,?,.,.,.
Cc1cc2c(cc1C)NC(CC(=O)Nc1cccc(Cl)c1)C(=O)N2 (stereo unspecified),/,.,/,43,/,.
CC(=O)Nc1ccc(S(=O)(=O)NNC(=O)c2cccc([N+](=O)[O-])c2)cc1,/,/,?,.,.,.
COC(=O)c1cc(F)c(S(=O)(=O)N2CCN(S(=O)(=O)c3ccc4c(c3)OCCO4)CC2)cc1F,/,/,/,.,/,.
COC(=O)CN1C(=O)CSc2ccc(S(=O)(=O)Nc3ccc(F)c(Cl)c3)cc21,/,.,/,.,/,.
COc1ccc(NC(=O)Cn2c(=O)n(Cc3ccccc3)c(=O)c3sc4ccccc4c32)cc1,/,.,/,35,/,.
Cc1oc2c(c1C(=O)NCc1cccc(Br)c1)C1=NCCN1C=N2,/,.,/,.,/,.
COC(=O)c1nnn(-c2nonc2N)c1CSc1nc2ccccc2s1,.,.,.,.,.,.
CCC(=O)N1c2ccccc2CC1C(=O)NCCc1ccccc1Cl (stereo unspecified),/,.,/,.,/,.
CCN(CC)C(=O)c1sc(NC(=O)c2nc3ncccn3n2)c(C(=O)OC)c1C,/,.,/,32,/,.
CCCc1nc(SC)[nH]c(=O)c1C,.,.,/,34.2,.,.
Cn1nnc2c(NCc3ccccc3)ncnc21,/,.,/,.,/,.
CCOC(=O)c1c(C)sc(-c2c(-c3cccc(Cl)c3)[nH]c3c2c(=O)n(C)c(=O)n3C)c1O,/,?,/,.,/,169.3
O=C(O)c1ccccc1C(=O)Nc1ccc(Nc2ccc([N+](=O)[O-])cc2[N+](=O)[O-])cc1,/,/,?,35,.,.
Cc1ccc(S(=O)(=O)Nc2cc(C(F)(F)F)ccc2N2CCOCC2)cc1,.,.,.,33,.,.
CC(=O)Nc1ccc(NC(=O)c2ccc(-c3ccccc3Cl)o2)cc1,/,/,/,33,.,.
COc1ccc(/C=N\NC(=O)c2ccc(-c3ccccc3)cc2)c(OC)c1OC,/,/,.,30.2,.,.
O=C(Cn1c(=O)ccc2cc(S(=O)(=O)N3CCCC3)ccc21)NCc1ccc(F)cc1,/,.,/,.,/,.
COc1cccc(/C=N/NC(=O)CC(=O)NCCc2ccccc2)c1OC,.,.,.,33.1,.,.
O=C(c1ccc(Br)cc1)N(Cc1ccco1)c1ccccn1,/,.,/,.,/,.
SMILES,CBFb-RUNX1 inh,Epigenetic reg,MBNL1 CUG block,TRHR PAM,IL-2 act,TRHR ag
O=C(CSC1=Nc2ccccc2C2=NC(Cc3ccccc3)C(=O)N12)Nc1cccc(Cl)c1 (stereo unspecified),/,.,/,.,/,.
CC(C)Sc1nc2c(c(=O)[nH]1)C(c1cccs1)C1=C(CC(C)(C)CC1=O)N2 (stereo unspecified),.,.,?,33.0,.,.
COc1cc(C(=O)NCC(=O)NCCN2C(=O)S/C(=C\c3ccccc3Cl)C2=O)cc(OC)c1OC,/,/,/,30.7,.,.
N#CN1CCC(N[S+](=O)([O-])c2cccc(F)c2)CC1,/,/,/,.,/,.
CCCCC/C=C\C=C\[C@H](O)CCCCCCCC(=O)O,.,.,/,/,/,/
CCC(=O)N1CCc2cc(CNC(=O)c3cccc(N(C)C)c3)ccc21,/,.,/,34.6,/,.
Cc1c(CC(=O)N2CCCCC2)c(=O)oc2cc3occ(C(C)(C)C)c3cc12,/,.,/,.,/,.
CCOc1ccc(NC(=O)c2cn(-c3ccc(OCC)cc3)c(=O)c3cc(OC)c(OC)cc23)cc1,.,.,.,.,.,.
NC(=O)C1CCN(C(=O)c2ccc3ccccc3c2)CC1,/,/,.,.,.,.
Cc1cccc(Cn2cc(S(=O)(=O)c3ccccc3)c(=O)c3cc(F)c(N4CCOCC4)cc32)c1,/,.,/,38,/,.
CCOC(=O)CC1C(=O)NCCN1Cc1cccc(OC)c1 (stereo unspecified),.,.,.,35.8,.,.
CC(C)(C)OC(=O)NCc1nnc(C(C(=O)OCc2ccccc2)c2ccccc2)s1 (stereo unspecified),/,/,/,.,/,.
O=C(O)c1ccc2c(=O)[nH]c(CCl)nc2c1,.,.,/,33,.,.
CCCCC(=O)O[C@]1(C(=O)CO)[C@H](C)C[C@H]2[C@@H]3CCC4=CC(=O)C=C[C@]4(C)[C@@]3(F)[C@@H](O)C[C@@]21C,.,.,/,/,/,/
CC1Nc2ccccc2C(=O)N1NS(C)(=O)=O (stereo unspecified),.,.,.,33.4,.,.
O=C(CNS(=O)(=O)c1ccc2ccccc2c1)OCc1csc(-c2ccccc2)n1,.,.,.,.,.,.
O=C(CSCc1nc2cccnc2n1C1CCCCC1)NCc1cccc(Br)c1,/,.,/,.,/,.
Cc1ccccc1N(C)S(=O)(=O)c1nnc(NC(=O)c2ccccc2F)s1,/,.,.,.,.,.
CCN1/C(=C/c2ccc3cccc(C)c3[n+]2CC)Sc2ccccc21,.,?,?,/,54,/
Cc1ccc(S(=O)(=O)N(CC(=O)N2CCOCC2)c2ccccc2F)cc1,/,/,.,.,.,.
CC(C)(C)C(=O)/C=c1\s/c(=C\c2ccc(-c3ccc([N+](=O)[O-])cc3)o2)c(=O)n1CC(=O)NC(N)=O,.,?,?,.,164.1,215.0
CC(C)CCNC(=O)Nc1ccc2c(c1)N(C)C(=O)c1ccccc1S2,/,.,/,.,/,.
COc1ccc(C2CC(c3ccco3)n3ncnc3N2)cc1 (stereo unspecified),.,.,.,36.5,.,.

# High-throughput results deposited in PubChem BioAssay by National Center for Advancing Translational Sciences (NCATS).
